Source: PubChem BioAssay AID1508625 (Wald Lab, School of Medicine, Case Western Reserve …, 2021)

test: small molecules boosting NK-mediated OVCAR3 lysis – imaging, primary NK cells, calcein-AM imaging, primary screen (AID 1508625); conditions: OVCAR3 lysis by primary NK cells, at 5 µM; z-score: measured here: robust Z-score, single-point normalisation;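 further: compound given to NK cells 16 h before adding targets at 1.5 to 1 ratio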;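 on z-score: more negative robust z means stronger NK killing of tumor cells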

| SMILES | z-score | corrected activity, negative = more killing |
| --- | --- | --- |
| O=C(NC1CCCCC1)c1nn2c(C(F)(F)F)cc(-c3ccco3)nc2c1Br | -1.55 | -4.13% |
| Cc1ccc(N2CCN(c3ccc(N4C(=O)C5CCCCC5C4=O)cc3[N+](=O)[O-])CC2C)cc1 (stereo unspecified) | -1.7 | -4.67% |
| O=C(NN=Cc1cccc2ccccc12)c1cncc(Br)c1 | -2.98 | -7.56% |
| CC1CCCC(C(=O)OCc2ccccc2)N1 (stereo unspecified) | -1.64 | -4.16% |
| CN(C)CCSc1nnnn1-c1ccccc1 | -1.86 | -4.18% |
| O=C(Oc1cccc(NC(=O)c2ccccc2Cl)c1)c1ccc(Cl)c(S(=O)(=O)N2CCCCC2)c1 | -1.2 | -3.19% |
| O=c1c(=Nc2ccccc2O)c(=O)c2ccccc12 | -0.945 | -2.51% |
| NC(=O)CN1CCOCCN(CC(N)=O)CCOCC1 | -2.65 | -12.6% |
| Cc1cc(C)cc(NS(=O)(=O)c2ccc3[nH]cc(C(=O)NCc4cccs4)c(=O)c3c2)c1 | -1.5 | -6.12% |
| O=c1cc(O)c2c(n1-c1ccccc1)CCCC2 | -2.18 | -7.04% |
| O=S(=O)(c1ccc(Br)c2nsnc12)N1CCC(Cc2ccccc2)CC1 | -1.06 | -3.43% |
| Cc1c(C(=O)OC(C)C)sc(NC(=O)c2cc3ccccc3c(=O)o2)c1C(=O)OC(C)C | -1.65 | -4.01% |
| COCc1cccc(NS(=O)(=O)Cc2ccccc2)c1 | 0.183 | 0.328% |
| Cc1nn(C(=O)c2cccnc2)c(C)c1Sc1ccc(Cl)cc1 | -0.87 | -1.68% |
| CCc1ccccc1-n1cnc2cc(C(=O)NCc3ccc(C)cc3)ccc21 | -1.2 | -4.47% |
| COCCCNC(=O)c1cc(OC)c(OC)c(OC)c1 | -2.27 | -10.8% |
| CCOc1ccc(N2CC(C(=O)Nc3cc(C)ccn3)CC2=O)cc1 (stereo unspecified) | -1.23 | -3.29% |
| O=C(Nc1ccccc1C(=O)O)c1cc(S(=O)(=O)Nc2ccc(Br)cc2)ccc1Cl | -3.06 | -14.5% |
| Cc1occc1C(=O)N1N=C(C2CC2)CC1(O)C(F)(F)F (stereo unspecified) | -1.13 | -2.75% |
| O=C(Nc1ccc(Cl)cc1)c1cc(S(=O)(=O)NC2CCCC2)ccc1F | -0.756 | -2.8% |
| Cc1ccc2nc(-c3ccc(Cl)c(NC(=O)Cc4ccccc4)c3)oc2c1 | -1.77 | -3.3% |
| COc1ccc(Cn2c(=S)[nH]c3cc(C(=O)N4CCCCC4)ccc3c2=O)cc1 | -2.67 | -8.39% |
| O=C(NC1CCCC1)c1c[nH]c2ccc(S(=O)(=O)Nc3cccc(C(F)(F)F)c3)cc2c1=O | -1.72 | -7.02% |
